Data from PubChem BioAssay (NCI).
This is part of a sample that, as a whole, favours compounds with a hit. Of some 79,000 tested, about 15% had one in any assay. Values without a mark were called inactive. Active and inactive are the calls of the source. Cut-off read from the data, not from the text of the source: active = growth inhibition above about 70%; inactive = the rest.

Experiments:
[1] = NCI Yeast Anticancer Drug Screen. Data for the rad50 strain (AID 155);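 note: 0% = growth of vehicle-only cultures of the same strain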; conditions: S. cerevisiae rad50 strain growth inhibition, hits give high values
Outline: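 A DNA repair-deficient yeast mutant serves as the test organism; compound-induced growth inhibition is calculated against vehicle-treated cells.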

[2] = NCI Yeast Anticancer Drug Screen. Data for the mec2-1 strain (AID 157); conditions: S. cerevisiae mec2-1 strain, hits give high values
Outline: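 Strain: mec2-1 (DNA repair/cell cycle alteration). Compound exposure, then growth measured; inhibition expressed relative to vehicle.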

[3] = NCI Yeast Anticancer Drug Screen. Data for the sgs1 mgt1 strain (AID 161);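 note: 0% = growth of cultures given vehicle only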; conditions: S. cerevisiae sgs1 mgt1 strain, hits give high values
Outline: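 Mutant yeast exposed to compound; growth scored against vehicle-only wells.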

[4] = NCI Yeast Anticancer Drug Screen. Data for the cln2 rad14 strain (AID 165);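 note: 0% = growth equal to vehicle treated cultures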; conditions: S. cerevisiae cln2 rad14 strain, hits give high values
Outline: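 Compounds are applied to the cln2 rad14 yeast strain, and growth is then compared with that of vehicle-treated cultures to give inhibition.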

[5] = NCI Yeast Anticancer Drug Screen. Data for the bub3 strain (AID 167); conditions: S. cerevisiae bub3 mutant strain, hits give high values
Outline: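 Inhibition values come from growth of compound-treated mutant yeast normalised to vehicle-treated controls.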

[6] = NCI Yeast Anticancer Drug Screen. Data for the mlh1 rad18 strain (AID 175); conditions: S. cerevisiae mlh1 rad18 strain growth inhibition, hits give high values
Outline: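 Read-out is yeast growth inhibition, calculated against vehicle-only controls. The compound was applied to a strain engineered with DNA damage repair alterations.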

[7] = at 5.0 µM (retest, dose inferred, filed as 0.5)
[8] = at 50.0 µM (retest, dose inferred, filed as 5.0)

SMILES	growth inhibition [1, 7] [%]	growth inhibition [1, 8]	growth inhibition ([1]; at 50.0 µM)	growth inhibition [2, 7] [%]	growth inhibition [2, 8]	growth inhibition ([2]; at 50.0 µM)	growth inhibition [3, 7] [%]	growth inhibition [3, 8]	growth inhibition ([3]; at 50.0 µM)	growth inhibition [4, 7] [%]	growth inhibition [4, 8]	growth inhibition ([4]; at 50.0 µM)	growth inhibition [5, 7] [%]	growth inhibition [5, 8] [%]	growth inhibition ([5]; at 50.0 µM)	growth inhibition [6, 7] [%]	growth inhibition [6, 8]	growth inhibition ([6]; at 50.0 µM)
O=C(CN(Cc1ccccc1)Cc1ccccc1)N1CCc2c([nH]c3ccccc23)C1c1cccnc1 (centres undefined)	29	29%	86.8% (active)	27	27%	86.5% (active)	8	8%	84.1% (active)	19	19%	88.3% (active)	11	11	87.5% (active)	32	32%	85% (active)
NNc1ccccc1F	-34	96% (active)	99.2% (active)	-32	97% (active)	99.7% (active)	-42	92% (active)	97.8% (active)	-41	65%	98% (active)	-45	44	99.2% (active)	-58	95% (active)	98.9% (active)
CCCCCCCCCCCC(=O)OCCN(CCOC(=O)CCCCCCCCCCC)C(=O)COC(=O)CCCCCCCCCCC	-4	39%	99.4% (active)	1	94% (active)	99.7% (active)	3	92% (active)	99.8% (active)	-2	81% (active)	99.3% (active)	-2	60	60.4%	1	86% (active)	99.3% (active)
